Potency, cell number change and outcome data for 58 compounds are collected here from PubChem BioAssay AID2685 (National Center for Advancing Translational Sciences (NCATS), 2010).

Each structure is given as a SMILES string. Hit rate of the full screen: of about 320,000 compounds, about 2,100 (0.66%) were called active. Another 53% or so got no clear call; they are omitted. The call rests on the fitted dose curve; in most records, active means well fitted inhibition curve with a large enough effect in the signal ratio, with a control signal flat (not every such curve was filed as active); inconclusive means small, poorly fitted or top-dose-only effect, or effect the other way, or a change in a side signal; inactive means flat fitted curve, though single readings scatter; the % refers to the signal ratio. What follows is part of a selection rich in actives, with near analogues and random picks from the rest.
Potency means the concentration at half of the fitted maximal effect.

This assay in a line: qHTS Assay for Lipid Storage Modulators in Drosophila S3 Cells.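 On cell number change: cells counted by Cell Tracker Red CMTPX staining in the red channel.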 Conditions: BODIPY lipid droplet fluorescence, 18-24 h, cells fed with added oleic acid; cell number change: measured here: cell count max response; series mostly up to 46.1 µM. In a few lines: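 Drosophila S3 cells loaded with oleic acid (400 uM, as added) and compounds at several concentrations; lipid droplets imaged by 488-nm laser-scanning cytometry, 500–530 nm intensity and object ratio to cell channel. Percent activity normalized to 20 uM Triacsin C.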
Consider `O=C(Nc1cccc(Cl)c1)Nc1ccon1`, for which the Potency result was “inactive” and the cell number change is -26.2%.
In the same order, the values of `Cc1c2ccccc2nc2c(F)c(NCCO)c(F)c(F)c12` are “inactive” and -2.87%.
In the same order, the values of `O=C(NC(Nc1nc2ccc([N+](=O)[O-])cc2s1)(C(F)(F)F)C(F)(F)F)c1cccnc1` are “inactive” and -11%.
In the same order, the values of `Cc1cc(Br)ccc1SCC(=O)N1CCN(S(=O)(=O)c2ccccc2)CC1` are “inactive” and 10.8%.
Turning to `COc1ccc(CCNC(=O)c2ccc3c(c2)NC(=O)C(C(C)C)N3)cc1OC` (stereo unspecified), the Potency entry is “inactive” and the cell number change was -27%.
`O=C(c1ccco1)N(Cc1ccc(Cl)cc1)C1CCS(=O)(=O)C1` (stereo unspecified): the Potency result was “inactive” and the cell number change was determined as 5.9%.
In the same order, the values of `CC(NC(=O)C12CC3CC(CC(C3)C1)C2)C(=O)N/N=C/C1=C(N2CCOCC2)C(=C\c2cccc([N+](=O)[O-])c2)/CC1` (stereo unspecified) are 13 µM (active) and 4.98%.
In the same order, the values of `C=CCN1C(=O)C(CC(=O)NCC)SC1=Nc1ccccc1OC` (stereo unspecified) are “inactive” and -0.552%.
In the same order, the values of `CCC1CN(C(=O)N2CCC(C(=O)NCc3ccc(OC)cc3OC)CC2)c2ccccc2O1` (stereo unspecified) are “inactive” and 4.13%.
For the compound `COc1ccc(NC(=O)CC2C(=O)NC3CCCCC3N2C(=O)c2ccc(F)cc2)cc1` (stereo unspecified), the Potency entry was “inactive” and the cell number change was 6.58%.
Regarding `CN(C)S(=O)(=O)c1ccc2c(c1)Cc1cc(S(=O)(=O)N(C)C)ccc1-2`, the Potency entry is “inactive” and the cell number change was 7.91%.
In the same order, the values of `Cc1cccc(COc2ccc(/C=N/NC(=O)c3nnn(-c4nonc4N)c3C)cc2)c1` are “inactive” and 11.5%.
`O=C(NCCO)C(=O)Nc1cc2c3c(c1)CCN3C(=O)CC2`: the Potency entry is “inactive” and the cell number change was -29%.
In the same order, the values of `COc1cc(/C=C2\SC(=S)N(CC(=O)Nc3ccc(O)cc3)C2=O)cc(OC)c1OC` are “inactive” and 19.7%.
In the same order, the values of `Cc1ccccc1C1c2[nH]c3ccccc3c2C[C@H]2C(=O)N(C3CC3)CC(=O)N12` (stereo partly specified) are “inactive” and -3.81%.
In the same order, the values of `CC(=O)C1=C(O)C(=O)N(c2ccc(S(N)(=O)=O)cc2)C1c1cccc([N+](=O)[O-])c1` (stereo unspecified) are “inactive” and 5.32%.
As to `Cc1ccc2c(c1)c1nnc(SCC(=O)NC3CC3)nc1n2C`, the Potency was 5.8 µM (active) and the cell number change was 0.855%.
In the same order, the values of `NC(=O)N/N=C/C=C/c1ccccc1` are “inactive” and -8.08%.
In the same order, the values of `COc1ccccc1N1CCN(C(c2cc3cc(C)ccc3[nH]c2=O)c2nnnn2C2CCCC2)CC1` (stereo unspecified) are “inactive” and 10.4%.
In the same order, the values of `Cn1c(N)c(C(=O)/C=C/c2ccccc2)c(=O)[nH]c1=O` are “inactive” and 12.4%.
On to `CN1CCN(C(c2ccccn2)c2cc(Cl)c3cccnc3c2O)CC1` (stereo unspecified), for which the Potency entry is “inactive”.
Turning to `O=C(c1ccc(-c2ccccc2)cc1)N1CCN(Cc2ccccn2)CC1`, the Potency entry is “inactive” and the cell number change was -0.729%.
In the same order, the values of `CN(C(=O)CCCN1CCCC1=O)C1CCCN(Cc2ccccc2F)C1` (stereo unspecified) are “inactive” and 6.08%.
In the same order, the values of `COCCNC(=O)C12CC3CC(CC(Cl)(C3)C1)C2` are “inactive” and 18%.
In the same order, the values of `COc1ccc(NC(=O)c2cc3n(n2)C(C(F)(F)F)CC(c2ccc4c(c2)OCO4)N3)cc1OC` (stereo unspecified) are 16.4 µM (active) and -18.2%.
On to `CCn1c(=O)c2ccccc2n(CC(=O)NCCC2=CCCCC2)c1=O`, for which the Potency entry is “inactive” and the cell number change is 25.4%.
In the same order, the values of `CCOC(=O)CSc1ccc(S(=O)(=O)N2CCCCC2)cc1[N+](=O)[O-]` are “inactive” and 12.9%.
In the same order, the values of `CCOC(=O)c1ccc(-c2ccc(/C=N/NC(=O)Cc3nnc(N)s3)o2)cc1` are “inactive” and -10.3%.
In the same order, the values of `O=C1/C(=C\c2cccnc2)CN(Cc2ccccc2)C/C1=C\c1cccnc1` are 2.31 µM (active) and -26.3%.
With `CCC(=O)Nc1c2c(nn1-c1ccccc1)CSC2`, the Potency entry was “inactive” and the cell number change is 19%.
As to `O=C(N/C(=C\c1ccccc1)C(=O)N1CCCCC1)c1ccc(Br)o1`, the cell number change is 0.343% and the outcome was “inactive [at 0.369 µM]”.
For the compound `CCOC(=O)CS(=O)(=O)c1ccccc1`, the Potency entry is “inactive” and the cell number change amounted to 1.52%.
In the same order, the values of `CC(=O)c1cccc(NC(=O)CSc2nnc(-c3ccncc3)o2)c1` are “inactive” and 13.1%.
Take `CCCCc1nnc(NC(=O)C(C)Sc2nc(O)c(Cc3ccccc3)c(=O)[nH]2)s1` (stereo unspecified): the Potency entry is “inactive” and the cell number change is -6.85%.
In the same order, the values of `CC(=O)NC(Cc1ccc(C)cc1)C(=O)NC1CCN(C(=O)NCc2ccccc2)CC1` (stereo unspecified) are “inactive” and 13.3%.
In the same order, the values of `COc1ccc(OC)c(S(=O)(=O)N2CCC(C(=O)N3CCN(Cc4ccccc4)CC3)CC2)c1` are 8.2 µM (active) and -36.9%.
In the same order, the values of `O=C(Cn1nc2ccccc2n1)N/N=C/c1ccc(F)cc1` are “inactive” and -8.94%.
For the compound `CC(O)/C=C/c1ccc2ccccc2n1` (stereo unspecified), the Potency result was “inactive” and the cell number change was -12.5%.
In the same order, the values of `O=C(CN1CCN(C(=O)c2ccco2)CC1)Nc1cc(Cl)ccc1Cl` are “inactive” and -13.1%.
In the same order, the values of `Cc1cc(C)nc(N2CCCC(C(=O)NC3CC3)C2)n1` (stereo unspecified) are “inactive” and 0.42%.
In the same order, the values of `CC12CN3CC(C)(CN(C1)C3c1ccc(F)cc1)C2` (stereo unspecified) are 0.731 µM (active) and -6.72%.
`CS(=O)(=O)c1ccc2nc(NC(=O)Nc3cccc(Cl)c3)sc2c1`: the Potency is 16.4 µM (active) and the cell number change is 10.2%.
Consider `Cc1sc2ncnc(NCc3ccccc3)c2c1C`, for which the Potency entry is “inactive”.
Consider `C=CCNC(=O)c1onc(CSc2nc3ccccc3[nH]2)c1C(=O)NCC=C`, for which the Potency result is “inactive” and the cell number change was -6.29%.
In the same order, the values of `O=C(CC(=O)N/N=C/c1ccc(Cl)cc1Cl)NCc1ccccc1` are “inactive” and -3.68%.
As for `CCn1c2ccccc2c2cc(N=C3SC(CC(=O)Nc4ccccc4OC)C(=O)N3C)ccc21` (stereo unspecified), the Potency entry was “inactive”.
For the compound `CCOc1ccccc1N1CC(C(=O)Nc2ccccc2N2CCCC2)CC1=O` (stereo unspecified), the Potency entry was “inactive”.
Same read-out and setting: for `O=C(NCCc1ccccc1)/C(=C\c1ccc([N+](=O)[O-])cc1)NC(=O)c1ccco1` the value was “inactive”.
Turning to `N#Cc1ccsc1NC(=O)CSc1nnc(-c2ccccc2)o1`, the Potency entry was “inactive” and the cell number change came out at 20.1%.
Consider `CNC(=S)N/N=C/c1c(C(=O)OC)cnn1-c1ccc(F)cc1F`, for which the Potency entry was “inactive” and the cell number change is 9.07%.
In the same order, the values of `COc1ccc(N(C)S(=O)(=O)c2cccc(C(=O)Nc3nnc(C)s3)c2)cc1` are “inactive” and -20.6%.
In the same order, the values of `Cc1ccnc2nc(C(=O)OCC(=O)N(CC(C)C)C3CCS(=O)(=O)C3)nn12` (stereo unspecified) are “inactive” and 2.08%.
In the same order, the values of `Cc1c(NC(=O)COc2cccc(F)c2)c(=O)n(-c2ccccc2)n1C` are “inactive” and -5.04%.
On to `Cc1cc(C)nc(OC(C(=O)O)C(OCc2ccccc2)(c2ccccc2)c2ccccc2)n1` (stereo unspecified), for which the Potency result is “inactive” and the cell number change came to -6.47%.
In the same order, the values of `CC(NC(=O)C1CCCN(C(=O)N(C)C)C1)c1ccccc1` (stereo unspecified) are 25.9 µM (active) and 2.04%.
`COc1ccccc1NC(=O)C(C)NS(=O)(=O)c1ccc(Cl)cc1` (stereo unspecified): the Potency is 6.51 µM (active) and the cell number change is 10.9%.
In the same order, the values of `Cc1cc(C(=O)Nc2ccc3c(c2)OCCO3)ccc1[N+](=O)[O-]` are “inactive” and 0.293%.
Turning to `O=C(NC1CCSC1=O)c1ccc(Oc2cccc(C(F)(F)F)c2)nc1` (stereo unspecified), the Potency result is “inactive” and the cell number change came to -7.23%.
